Values joined by “and” are separate entries in the source; they are usually repeats but may differ in a detail not shown here. Equal values may be shown once. Read-outs that look alike come from different tables or passages of the source.
Experiments:
NEK6 = settings: concentration: 1 μM, replicates: in singlicate, n = 1
NEK7 = settings: concentration: 1 μM, replicates: in singlicate; n = 1
NEK9 = settings: concentration: 1 μM, replicates: in singlicate, n = 1
NIK = system: T1, NIK; settings: concentration: 1 μM, replicates: in singlicate, n = 1
T1 construct: gene MAP3K14

NIM1 = system: T2, NIM1; settings: concentration: 1 μM, replicates: in singlicate, n = 1
T2 construct: gene MGC42105

NLK = settings: concentration: 1 μM, replicates: in singlicate, n = 1
OSR1 = system: T3, OSR1; settings: concentration: 1 μM, replicates: in singlicate, n = 1
T3 construct: gene OXSR1

PAK1 = settings: concentration: 1 μM, replicates: in singlicate, n = 1
PAK2 = settings: concentration: 1 μM, replicates: in singlicate, n = 1
PAK3 = settings: concentration: 1 μM, replicates: in singlicate, n = 1
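Note: KINOMEscan kinase panel screen.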

| Compound | %Inh (NEK6) [%] | %Inh (NEK7) [%] | %Inh (NEK9) [%] | %Inh (NIK) [%] | %Inh (NIM1) [%] | %Inh (NLK) [%] | %Inh (OSR1) [%] | %Inh (PAK1) [%] | %Inh (PAK2) [%] | %Inh (PAK3) [%] | %Inh (NEK6; 1 µM) | %Inh (NEK9; 1 µM) | %Inh (NIK; 1 µM) | %Inh (NIM1; 1 µM) | %Inh (NLK; 1 µM) | %Inh (OSR1; 1 µM) | %Inh (PAK1; 1 µM) | %Inh (PAK2; 1 µM) | %Inh (PAK3; 1 µM) |
| --- | --- | --- | --- | --- | --- | --- | --- | --- | --- | --- | --- | --- | --- | --- | --- | --- | --- | --- | --- |
| Cn1ccc2ncnc(Oc3ccc(NC(=O)Nc4ccncc4)c(Cl)c3)c21 | 0 | 0 | 0 | 0 | 0 | 0 | 0 | 16 | 2 | 0 |  |  |  |  |  |  |  |  |  |
| Cn1cc(-c2ccc3c(c2)CCN3C(=O)Cc2ccccc2Cl)c2c(N)ncnc21 [GSK2608885] | 3 | 17 | 33 | 8 | 7 | 86 | 10 | 44 | 13 | 28 |  |  |  |  |  |  |  |  |  |
| O=C1NC(=O)C(N2CCc3ccccc32)=C1c1cccc(Cl)c1 [SB-408010] | 9 | 0 | 0 | 0 | 0 | 12 | 0 | 9 | 44 | 0 |  |  |  |  |  |  |  |  |  |
| COc1ccc(CNC(=O)NC2CCN(c3ccnc(Nc4ccc(OC)cc4)n3)C2)cc1 (stereo not shown) [GSK1379727] | 0 | 0 | 6 | 17 | 33 | 24 | 0 | 0 | 0 | 0 |  |  |  |  |  |  |  |  |  |
| O=C(NCCCN1CCOCC1)c1cccc(Nc2nccc(Nc3ccc(Oc4ccccc4)cc3)n2)c1 [GW663929] | 15 | 28 | 28 | 3 | 28 | 27 | 0 | 9 | 15 | 0 |  |  |  |  |  |  |  |  |  |
| Cc1cccc(-c2nc(Nc3ccc4ncsc4c3)c3ccccc3n2)n1 [GW867588] | 8 | 0 | 0 | 0 | 17 | 14 | 0 | 0 | 45 | 19 |  |  |  |  |  |  |  |  |  |
| COc1ccc(Nc2ncc(C#N)c(Nc3ccccc3C(N)=O)n2)cc1N1CCN(C)CC1.Cl [GSK1558669] | 99.9 | 97.4 | 98.2 | 96.6 | 99.9 | 71 | 100 | 91.2 | 96.9 | 100 |  |  |  |  |  |  |  |  |  |
| [2H]C([2H])(c1cccc(C(F)(F)F)c1C)n1ccn2c(=O)nc(N3CCOCC3)cc12 [GSK2336394] | 0 | 0 | 53 | 0 | 13 | 0 | 9 | 0 | 12 | 13 |  |  |  |  |  |  |  |  |  |
| C[C@@H](Oc1cc(-n2cnc3ccc(NC(=O)NC(C)(C)C)cc32)sc1C(N)=O)c1ccccc1Cl [GSK346294] | 0 | 4 | 16 | 21 | 19 | 19 | 18 | 15 | 14 | 15 |  |  |  |  |  |  |  |  |  |
| CC(=O)Nc1ccc(COc2ccc(Nc3ccnc4cc(-c5ccccn5)ccc34)cc2)cc1.Cl [GW440148] | 0 | 0 | 20 | 0 | 23 | 0 | 0 | 15 | 0 | 22 |  |  |  |  |  |  |  |  |  |
| CN1c2ccc(NCc3ccc(F)cc3)cc2-c2c(cnn2C)S1(=O)=O | 0 | 0 | 0 | 7 | 4 | 0 | 0 | 0 | 1 | 0 |  |  |  |  |  |  |  |  |  |
| Cl.Nc1ncnc2occ(-c3ccc(NC(=O)Nc4cc(C(F)(F)F)ccc4F)cc3)c12 [SB-707548] | 0 | 0 | 76 | 36 | 28 | 26 | 3 | 24 | 30 | 15 |  |  |  |  |  |  |  |  |  |
| NS(=O)(=O)CCc1cccc(Nc2nccc(-c3c(-c4cccc(NC(=O)c5c(F)cccc5F)c4)nn4ccccc34)n2)c1 [GSK336735] | 8 | 11 | 57 | 4 | 15 | 84 | 10 | 26 | 12 | 36 |  |  |  |  |  |  |  |  |  |
| CCc1ccnc(/C=C/c2n[nH]c3cc(Sc4ccccc4C(=O)NC)ccc23)c1 | 0 | 0 | 0 | 0 | 0 | 0 | 0 | 0 | 0 | 0 |  |  |  |  |  |  |  |  |  |
| Fc1ccc(-c2ncn(CCCN3CCOCC3)c2-c2ccccn2)cc1 [SB-211742] | 15 | 0 | 0 | 0 | 0 | 0 | 0 | 0 | 0 | 0 |  |  |  |  |  |  |  |  |  |
| CC(C)(CN)c1nc(-c2ccc(Cl)c(O)c2)c(-c2ccncc2)[nH]1.O=C(O)C(F)(F)F [SB-477794] |  | 0 |  |  |  |  |  |  |  |  | 0% and 2% | 0% and 11% | 0% and 3% | 4% and 0% | 98.1% and 98.4% | 4% and 0% | 23% and 11% | 1% and 0% | 35% and 39% |
| c1ccc(-c2n[nH]cc2-c2ccnc3ccccc23)nc1 [GW271431] | 0 | 0 | 58 | 4 | 21 | 58 | 13 | 16 | 20 | 6 |  |  |  |  |  |  |  |  |  |
| CCc1nc(-c2cccc(C)c2)c(-c2ccnc(NCc3ccccc3)c2)s1 | 0 | 0 | 0 | 0 | 0 | 21 | 0 | 30 | 27 | 22 |  |  |  |  |  |  |  |  |  |
| O=c1cc(N2CCOCC2)nc2n(Cc3cccc4ccccc34)ccn12 [GSK2333389] | 0 | 13 | 14 | 0 | 8 | 0 | 5 | 13 | 3 | 10 |  |  |  |  |  |  |  |  |  |

Source: PMC5540273 (PLoS ONE, 2017)
